These results are taken from PubChem BioAssay.

Values without a mark were called inactive. For some of these results: Measured potencies and affinities stand elsewhere. Activity calls are given as the source filed them. Unless noted, how the calls were made is not given here.

For orientation: inhibition means the relative decrease from the control value, in per cent.

Experiment [1] in a line: antimalarial activity against Dd2 strain (AID 2302;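 active means growth inhibition above 50% at the single 2 µM test dose, taken to imply half-maximal potency below 2 µM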;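 further: 0% = DMSO untreated growth and 100% = chloroquine plus artemisinin killed control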). To be noted: P. falciparum Dd2 in RBCs, LDH growth readout, 72 h; at 2 µM; active compounds read high.
Experiment [2] can be described thus: HepG2 cytotoxicity, primary screen, cytotoxicity control for P. falciparum antimalarial project, cell-based, ATP luminescence (AID 2303;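 active means inhibition above 50%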;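 further: 0% = DMSO wells and 100% = digitonin-killed cells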). Conditions: HepG2 viability, 24-48 h, at 10 µM, active compounds read high.
Experiment [3] has as its target L-lactate dehydrogenase (Plasmodium falciparum (isolate CDC / Honduras)) (UniProt Q27743). Briefly: PfLDH activity inhibition – cell lysate, 3D7 strain, counter-screen for P. falciparum growth inhibition project (AID 2304).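 Further: 0% = vehicle and 100% = reference inhibitor.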 Conditions: P. falciparum 3D7 crude extract, LDH APAD/NBT absorbance; at 2 µM; active compounds read high. On the technique in general: A counterscreen serves to expose hits that act by an unwanted route or on another target.

A short description of experiment [4]: inhibition of 3D7 malaria parasite growth – strain 3D7 (AID 2306).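 Further: 0% = DMSO wells and 100% = chloroquine plus artemisinin control wells.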 Conditions: P. falciparum 3D7 erythrocytic growth, LDH absorbance, 72 h; at 2 µM; active compounds read high.
The target in experiment [5] is Calcium-dependent protein kinase 1 (Plasmodium falciparum (isolate 3D7)) (UniProt P62344). Kind of experiment: PfCDPK1 kinase inhibitors, biochemical, TCAMS library (AID 1159585; cut-off not given, nearly all actives have IC50 up to about 0.98 µM;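 further: inhibitors leave more ATP so luminescence rises with inhibition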). Conditions: recombinant PfCDPK1, Kinase-Glo ATP depletion luminescence.
Experiment [6] has as its target Plasmodium falciparum protein kinase 6 (PK6, PF3D7_1337100) (UniProt Q8IDW1). Kind of experiment: PfPK6 kinase inhibitors, biochemical, TCAMS library (AID 1159586). Conditions: recombinant PfPK6, Kinase-Glo ATP depletion luminescence. Background: In Kinase-Glo more light means more ATP remaining.
Experiment [7] addresses Protein kinase 7 (PK7), Plasmodium falciparum 3D7 (PF3D7_0213400) (UniProt Q7YTF7). Kind of experiment: inhibition of Plasmodium PK7 catalytic activity – biochemical, TCAMS antimalarial set, Kinase-Glo luminescence (AID 1159587). Conditions: recombinant PfPK7, Kinase-Glo ATP depletion luminescence.
The target in experiment [8] is Calcium-dependent protein kinase 4 (Plasmodium falciparum (isolate 3D7)) (UniProt Q8IBS5). Kind of experiment: PfCDPK4 kinase inhibitors, biochemical, TCAMS library (AID 1159588; cut-off not given, nearly all actives have IC50 up to about 0.91 µM). To be noted: recombinant PfCDPK4, Kinase-Glo ATP depletion luminescence.
Chain of Calcium-dependent protein kinase 4 (Plasmodium falciparum (isolate 3D7)) (Q8IBS5 whole entry, looked up): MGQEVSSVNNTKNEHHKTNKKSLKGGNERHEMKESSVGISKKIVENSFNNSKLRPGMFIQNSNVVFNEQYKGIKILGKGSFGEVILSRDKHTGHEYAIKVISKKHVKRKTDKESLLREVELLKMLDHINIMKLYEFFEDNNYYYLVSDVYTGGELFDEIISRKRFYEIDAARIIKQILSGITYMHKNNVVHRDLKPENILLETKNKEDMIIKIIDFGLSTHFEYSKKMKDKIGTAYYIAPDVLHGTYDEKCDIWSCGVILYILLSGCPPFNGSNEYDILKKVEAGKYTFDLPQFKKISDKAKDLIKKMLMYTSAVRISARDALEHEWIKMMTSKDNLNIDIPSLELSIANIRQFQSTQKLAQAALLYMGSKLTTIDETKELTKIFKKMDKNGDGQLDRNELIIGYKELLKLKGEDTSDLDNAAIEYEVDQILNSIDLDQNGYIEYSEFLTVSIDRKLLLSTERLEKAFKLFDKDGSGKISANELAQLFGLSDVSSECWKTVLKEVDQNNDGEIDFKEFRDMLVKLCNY

Chain of Calcium-dependent protein kinase 1 (Plasmodium falciparum (isolate 3D7)) (P62344 whole entry, looked up): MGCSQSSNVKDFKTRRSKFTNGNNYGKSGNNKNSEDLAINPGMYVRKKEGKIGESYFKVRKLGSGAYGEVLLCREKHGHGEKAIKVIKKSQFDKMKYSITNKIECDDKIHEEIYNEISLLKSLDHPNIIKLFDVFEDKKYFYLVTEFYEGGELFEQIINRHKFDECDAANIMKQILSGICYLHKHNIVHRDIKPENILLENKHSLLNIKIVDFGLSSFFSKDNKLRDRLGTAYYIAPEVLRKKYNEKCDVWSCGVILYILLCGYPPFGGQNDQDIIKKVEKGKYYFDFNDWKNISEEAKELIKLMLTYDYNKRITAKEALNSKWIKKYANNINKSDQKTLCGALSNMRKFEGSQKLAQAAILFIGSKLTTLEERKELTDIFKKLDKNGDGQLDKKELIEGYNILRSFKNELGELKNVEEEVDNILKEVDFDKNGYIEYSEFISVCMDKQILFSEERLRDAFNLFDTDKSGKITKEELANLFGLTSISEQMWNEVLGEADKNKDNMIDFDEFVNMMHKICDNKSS
Chain of Protein kinase 7 (PK7), Plasmodium falciparum 3D7 (PF3D7_0213400) (Q7YTF7 1-343): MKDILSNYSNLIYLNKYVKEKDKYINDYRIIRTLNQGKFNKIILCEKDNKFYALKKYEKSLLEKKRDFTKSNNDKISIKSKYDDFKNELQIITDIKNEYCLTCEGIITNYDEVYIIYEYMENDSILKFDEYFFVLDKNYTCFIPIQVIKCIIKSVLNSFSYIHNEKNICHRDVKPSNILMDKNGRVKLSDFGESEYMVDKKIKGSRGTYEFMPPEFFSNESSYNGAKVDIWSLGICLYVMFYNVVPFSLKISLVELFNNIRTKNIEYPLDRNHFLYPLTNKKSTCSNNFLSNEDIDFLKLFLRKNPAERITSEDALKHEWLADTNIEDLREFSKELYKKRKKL
Chain of Plasmodium falciparum protein kinase 6 (PK6, PF3D7_1337100) (Q8IDW1 1-305): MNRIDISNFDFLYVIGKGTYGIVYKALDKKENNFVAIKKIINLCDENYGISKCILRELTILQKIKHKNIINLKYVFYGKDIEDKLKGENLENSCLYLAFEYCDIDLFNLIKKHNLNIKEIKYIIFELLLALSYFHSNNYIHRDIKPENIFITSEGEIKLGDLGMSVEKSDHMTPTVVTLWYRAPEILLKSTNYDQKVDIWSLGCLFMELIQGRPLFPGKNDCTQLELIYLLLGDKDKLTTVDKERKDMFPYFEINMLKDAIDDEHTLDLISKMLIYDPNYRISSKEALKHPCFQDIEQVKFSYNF
Chain of L-lactate dehydrogenase (Plasmodium falciparum (isolate CDC / Honduras)) (Q27743 whole entry, looked up): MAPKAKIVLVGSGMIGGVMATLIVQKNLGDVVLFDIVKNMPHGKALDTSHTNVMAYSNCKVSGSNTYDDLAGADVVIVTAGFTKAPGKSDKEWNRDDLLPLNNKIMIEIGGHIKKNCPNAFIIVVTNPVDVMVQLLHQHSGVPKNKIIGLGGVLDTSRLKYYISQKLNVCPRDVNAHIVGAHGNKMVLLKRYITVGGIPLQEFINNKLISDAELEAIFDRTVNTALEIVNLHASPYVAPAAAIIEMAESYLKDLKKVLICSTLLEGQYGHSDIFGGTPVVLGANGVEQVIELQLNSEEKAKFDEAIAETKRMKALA

On to `Cc1cnc(C(=O)Nc2cccc(-c3cccc(-c4nc5ccc(F)cc5[nH]4)c3)c2)cn1`, for which the figures for the growth inhibition in experiment [1] and in experiment [4] were 24% and 99% (active), respectively. Moreover, the inhibition was 25% in experiment [2] and -1% in experiment [3]. Further, the outcome in experiment [5], in experiment [6], in experiment [7] and in experiment [8] was inactive.

Consider `COc1ccc2nccc([C@@H](O)CN3CCC(NCc4ccc(OC)c(NC=O)c4)CC3)c2c1`, for which the growth inhibition in experiment [1] was -1%; in experiment [4] it was 97% (active). The inhibition in experiment [2] is 0%; in experiment [3], 3%. The result in experiment [5], in experiment [6], in experiment [7] and in experiment [8] was inactive.

On to `CCCc1cc(NC2CCN(C)CC2)nc(Nc2ccc(F)cc2)n1`, for which the growth inhibition was 16% in experiment [1] and 95% (active) in experiment [4]. The inhibition in experiment [2] was 20%; in experiment [3], -7%. Further, the result in experiment [5], in experiment [6], in experiment [7] and in experiment [8] was inactive.

As to `Cc1ccc2sc(N3CCN(C(=O)c4ccc([N+](=O)[O-])o4)CC3)nc2c1C`, the results for the growth inhibition in experiment [1] and in experiment [4] were 86% (active) and 90% (active), respectively. Further, the figures for the inhibition in experiment [2] and in experiment [3] were -7% and 5%, respectively. For the same compound, the result in experiment [5], in experiment [6], in experiment [7] and in experiment [8] was inactive.

As to `N#Cc1ccc(OCCN(Cc2ccccc2C(F)(F)F)c2ccc(C#N)c(C(F)(F)F)c2)cc1`, the growth inhibition was 84% (active) in experiment [1] and 101% (active) in experiment [4]. The inhibition in experiment [2] was 69% (active); in experiment [3], 1%. In addition, the result in experiment [5], in experiment [6], in experiment [7] and in experiment [8] was inactive.

As for `CCCc1cc2c3c(N)nc(N)nc3ccc2n1C(CC)CC`, the growth inhibition in experiment [1] was 73% (active); in experiment [4], 102% (active). Besides, the inhibition in experiment [2] was 70% (active); in experiment [3], -1%. For the same compound, the result in experiment [5], in experiment [6], in experiment [7] and in experiment [8] was inactive.

With `COC(=O)c1cccc(NC(=O)NC2CCN(c3ccnc(Nc4cc(OC)c(OC)c(OC)c4)n3)C2)c1` (stereo not given), the growth inhibition in experiment [1] is 68% (active); in experiment [4] it was 99% (active). Further, the inhibition in experiment [2] was 7%; in experiment [3], 3%. The result in experiment [5], in experiment [6], in experiment [7] and in experiment [8] was inactive.

As to `O=C(Nc1cccc(CN2CCCN(CC3CC3)CC2)c1)c1ccc(Cl)c(Cl)c1`, the figures for the growth inhibition in experiment [1] and in experiment [4] were 5% and 92% (active), respectively. The inhibition in experiment [2] is 13%; in experiment [3], 4%. Also, the result in experiment [5], in experiment [6], in experiment [7] and in experiment [8] was inactive.

For `COc1ccccc1CCNc1nccc(N[C@@H](Cc2ccccc2)C(=O)NCc2cccs2)n1`, the growth inhibition in experiment [1] is 79% (active); in experiment [4] it was 90% (active). In addition, the inhibition was 34% in experiment [2] and 3% in experiment [3]. Moreover, the outcome in experiment [5], in experiment [6], in experiment [7] and in experiment [8] was inactive.

Regarding `COc1ccc(NC(=O)[C@H](Cc2ccccc2)Nc2cc(C)nc(NCC3CCCCC3)n2)cc1`, the growth inhibition is 83% (active) in experiment [1] and 100% (active) in experiment [4]. Further, the values for the inhibition in experiment [2] and in experiment [3] were 9% and 1%, respectively. In addition, the result in experiment [5], in experiment [6], in experiment [7] and in experiment [8] was inactive.

On to `CN1CCCN(Cc2ccc(-c3cccc(NC(=O)c4cccc(Cl)c4)c3)cc2)CC1`, for which the growth inhibition was 32% in experiment [1] and 100% (active) in experiment [4]. Also, the inhibition in experiment [2] was 33%; in experiment [3], -3%. Further, the outcome in experiment [5], in experiment [6], in experiment [7] and in experiment [8] was inactive.

For the compound `CCc1c(CCNCCCCCCNC(C)(C)Cc2ccc3c(c2CC)OCO3)ccc(OC)c1OC`, the growth inhibition was 50% (active) in experiment [1] and 101% (active) in experiment [4]. The inhibition was 100% (active) in experiment [2] and -1% in experiment [3]. Also, the result in experiment [5], in experiment [6], in experiment [7] and in experiment [8] was inactive.

On to `O=C(Nc1ccc(C(=O)OC[C@@H]2CCCN3CCCC[C@H]23)cc1)c1ccc(Cl)c(Cl)c1`, for which the growth inhibition in experiment [1] was 37%; in experiment [4], 99% (active). In addition, the values for the inhibition in experiment [2] and in experiment [3] were 20% and 0%, respectively. Further, the outcome in experiment [5], in experiment [6], in experiment [7] and in experiment [8] was inactive.

For the compound `CCCNC(=O)c1cncc(-c2ccc(CNC3Cc4ccccc4C3)cc2)c1`, the growth inhibition in experiment [1] was 21%; in experiment [4] it was 97% (active). The inhibition was 9% in experiment [2] and -8% in experiment [3]. Further, the result in experiment [5], in experiment [6], in experiment [7] and in experiment [8] was inactive.

Turning to `O=C(NCCCCN1CCC(c2ccc3c(c2OCCO)CCCC3)CC1)c1ccc2oc(-c3ccc(C(F)(F)F)cc3)cc2c1`, the growth inhibition in experiment [1] is 56% (active); in experiment [4] it was 93% (active). For the same compound, the inhibition is 54% (active) in experiment [2] and 4% in experiment [3]. The outcome in experiment [5], in experiment [6], in experiment [7] and in experiment [8] was inactive.

For the compound `CC(=O)Nc1cccc(C(=O)Nc2cccc(-c3ccc(-c4nc5ccc(C(F)(F)F)cc5[nH]4)s3)c2)c1`, the figures for the growth inhibition in experiment [1] and in experiment [4] were 46% and 98% (active), respectively. Further, the inhibition was 80% (active) in experiment [2] and -3% in experiment [3]. Moreover, the result in experiment [5], in experiment [6], in experiment [7] and in experiment [8] was inactive.

For `O=C(Nc1cc(F)c(F)c(-c2cccnc2)c1)N1CCc2cc(Cl)c(Cl)cc21`, the growth inhibition in experiment [1] was 9%; in experiment [4], 94% (active). The inhibition in experiment [2] was 0%; in experiment [3] it was 5%. Also, the outcome in experiment [5], in experiment [6], in experiment [7] and in experiment [8] was inactive.

For the compound `COc1ccc(C2c3cc(OC)c(OC)cc3C(=NO)C2C)cc1OC` (stereo not given), the values for the growth inhibition in experiment [1] and in experiment [4] were 6% and 90% (active), respectively. Also, the inhibition was 20% in experiment [2] and -2% in experiment [3]. Also, the result in experiment [5], in experiment [6], in experiment [7] and in experiment [8] was inactive.

For the compound `CCCCCC(C)N=C(Nc1ccc([N+](=O)[O-])cc1O)Nc1ccccc1Br` (stereo not given), the growth inhibition is 98% (active) in experiment [1] and 99% (active) in experiment [4]. The inhibition in experiment [2] was -1%; in experiment [3], 5%. Further, the result in experiment [5], in experiment [6], in experiment [7] and in experiment [8] was inactive.

With `COc1ccc([C@@]23Oc4cc(OC)cc(OC)c4[C@]2(O)C2(CC3c3ccccc3)SCCCS2)cc1` (stereo not given in full), the results for the growth inhibition in experiment [1] and in experiment [4] were 97% (active) and 96% (active), respectively. Also, the figures for the inhibition in experiment [2] and in experiment [3] were 39% and -10%, respectively. For the same compound, the outcome in experiment [5], in experiment [6], in experiment [7] and in experiment [8] was inactive.
